Source: PubChem BioAssay (National Center for Advancing Translational Sciences (NCATS))
The list is not random: actives were taken first. Their share in the collection is about 3.8%.
HT1080-NT tox: kills 2HG-producing HT-1080-NT fibrosarcoma cells. HT-1080-NT fibrosarcoma viability, CellTiter-Glo ATP luminescence, 48 h. Potency, µM (doses to about 46.1 µM), for the others: at the highest dose activity, negative = less viability, most hits filed as cytotoxic. 360,000 tested, 1.6% active;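 further: NT is the 2HG producing partner of a matched IDH1 knockdown line; 0% = DMSO-treated cells and -100% = media-only wells without cells; nearly all actives have a fitted effect of over 55% in size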
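Viability of the 2HG-overproducing fibrosarcoma line after 48 hours of compound exposure at 37 degrees C was determined by luminescence with CellTiter-Glo, and concentration-effect curves were then fitted and categorized.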
ATXN2 expr inh: reduces ATXN2 reporter expression in HEK-293 cells; Potency, µM (titrated, usually from 57 µM), without a hit: at the highest dose activity change, negative = inhibition, hits mostly inhibitors; 360,000 tested, 0.72% active; HEK-293 ATXN2-luciferase reporter, luminescence, 24 h; further: on the % scale 0 is the no-effect control and ±100 the full control effect; nearly all actives have a fitted effect of over 55% in size
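qHTS (up to 57 uM final) was run with 24 h compound exposure of reporter cells at 37 °C. Each well was multiplexed: SteadyGlo luminescence measured ATXN2-luciferase expression after a fluorogenic Gly-Phe-AFC viability readout (25 uM final).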
HepG2 tox: kills HepG2 cells in TGF-b inhibitor counter-screen | HepG2 CAGA-GFP viability, ATP luminescence, 18 h | Potency, µM (doses to about 46.1 µM), for the others: top-dose activity change, negative = cytotoxicity, most hits filed as cytotoxic | 410,000 tested, 0.76% active | AID 588856
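HepG2 CAGA-GFP cells (1000/well, DMEM with 1% FBS) received compound, then TGF-beta at 500 pg/mL final, and were incubated 18 hours at 37 degrees C. Viability was read by CellTiter-Glo luminescence. Media-only wells were set as complete cell-killing and DMSO as no toxicity.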
TGFb SMAD3 inh: TGF-b pathway inhibition; Potency, µM (highest dose often 46.1 µM), for inactives: at the top dose activity, negative = inhibition, actives largely listed as inhibitors; HepG2 CAGA-GFP TGF-b/SMAD3 reporter, GFP fluorescence, 18 h; TGF-beta stimulated, 500 pg/mL final; 410,000 tested, 1.2% active; AID 588855; further: on the % scale 0 is the no-effect control and ±100 the full control effect; nearly all actives have a fitted effect of over 65% in size
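Smad-responsive CAGA-GFP expression was quantified in HEPG2 cells exposed to compounds and 500 pg/mL final TGF-beta for 18 h at 37 degrees C; unstimulated wells defined full inhibition.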
ATXN viability: viability counter-screen for ATXN expression inhibitors. 400,000 tested, 0.49% active. Potency, µM (highest dose often 56.7 µM), usual class: cytotoxic. S2 cells (HEK-293 line with an ATXN2-luciferase reporter) viability, CellTiter-Fluor protease fluorescence, 24 h; further: nearly all actives have a fitted effect of over 40% in size
HT1080 IDH1KD tx: kills HT-1080 cells with IDH1 knockdown | HT-1080 IDH1 knockdown viability, ATP luminescence, 48 h | 360,000 tested, 2% active | Potency, µM (top dose mostly 46.1 µM), for the others: at the top dose activity, negative = toxicity, actives largely listed as cytotoxic;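 further: 0% = DMSO wells and -100% = cell-free medium wells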
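Using the IDH1-knockdown HT-1080 line run in the same batch and compound series as the NT line, viability after 48 h at 37 °C was determined by CellTiter-Glo luminescence and expressed as % activity.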
* marks the source's active call; other numbers are inactive results; i = inactive; ? = inconclusive; / = not tested or not shown; ! = not confirmed by another sample; [ ] = remark or other dose. The call rests on the fitted dose curve; in most records, active means well fitted curve in the direction sought with a large enough effect; inconclusive means small, poorly fitted or top-dose-only effect, or another doubt; inactive means no such curve, though single readings can be large; an effect the other way counts as inactive or inconclusive. Potency means the concentration at half of the fitted maximal effect.

SMILES	HT1080-NT tox	ATXN2 expr inh	HepG2 tox	TGFb SMAD3 inh	ATXN viability	HT1080 IDH1KD tx
CC(C(=O)Nc1ccccc1)n1nnc2sc3c(c2c1=O)CCCC3 (stereo unspecified)	/	-14%	-26%	14µM*	i	/
O=C(NCCOc1ccccc1)C1Nc2ccc(C(F)(F)F)cc2C2c3ccccc3CC12 (stereo unspecified)	?	-37%	16µM*	?	i	?
COC(=O)c1ccc([C@H]2Nc3ccc(S(=O)(=O)Nc4cccc(C)c4)cc3[C@H]3C=CC[C@H]32)cc1	/	-21%	-23%	6.3µM*	?	/
c1ccc(CCCNCCCn2cnc3c(OCc4ccccc4)ncnc32)cc1	-23%	?	-100%	?	25µM*	?
CC(C)c1c(C(=O)NCC2(N3CCOCC3)CCCC2)cnn1-c1nccc(-c2cccs2)n1	/	/	/	/	i	/
C=CCOCCN(C)C1=NS(=O)(=O)c2cc([N+](=O)[O-])ccc21	-1%	-36%	14µM*	?	i	?
COc1ccc(Br)cc1Cn1nnc(C(=O)Nc2ccc(C)cc2C)c1N	/	?	-17%	?	?	/
CCOc1cc(C2c3c(-c4cc(C)ccc4O)n[nH]c3C(=O)N2CCCOC(C)C)ccc1O (stereo unspecified)	/	/	-13%	13µM*	/	/
CC(=O)N1c2ccc(S(=O)(=O)NCC3CCC(C(=O)Nc4cccc(F)c4)CC3)cc2CC1C (stereo unspecified)	/	/	-46%	-25%	/	/
O=S(=O)(c1ccc(S(=O)(=O)N2CCCC2)cc1)N1CCCCCC1	3%	5%	-24%	1%	i	4%
CN(C)c1ccc(/C=C/c2c[n+](C)cc3ccccc23)cc1	/	/	-25%	13µM*	/	/
CCCCSCCCNC(=O)CN1C(=O)COc2ccc(S(=O)(=O)N3CCCC3)cc21	/	6%	0%	?	?	/
Cc1c(Cl)cccc1NS(=O)(=O)c1ccc(NS(=O)(=O)c2ccc3c(c2)OCCO3)cc1	/	?	-42%	16µM*	i	/
COc1cccc(C(=O)Nc2sc3c(c2C#N)CCN(C(C)=O)C3)c1	2.6µM*	/	-13%	?	?	2.9µM*
COc1cc(/C=C2\SC(=Nc3ccccc3OC)NC2=O)ccc1O	4.1µM*	0%	-20%	16%	?	7.3µM*
Cc1ccc(S(=O)(=O)NCC(=O)NCc2ccncc2)cc1	9%	4%	-6%	2%	i	9%
CC(C)(C)c1ccc(-c2n[nH]c(=S)n2Cc2ccccc2)cc1	?	-9%	13µM*	?	?	?
O=C(NC1CCCCC1)c1cccc2c(-c3ccc(F)c(F)c3)coc12	22%	1%	-21%	-22%	i	-17%
OC(Cc1ccccc1Br)c1ncc(-c2cccc(C(F)(F)F)c2)[nH]1 (stereo unspecified)	?	?	-58%	?	?	16µM*
CN(C)CC(C)(C)CNS(=O)(=O)c1ccc(Cl)c(Cl)c1	-23%	-33%	0%	-9%	i	16µM*!
c1ccc(C[n+]2cccc3c4ccccc4ccc32)cc1	?	?	-35%	?	i	?
COc1ccc(CC(N)c2csc(Nc3ccc(C(=O)c4ccccc4)cc3)n2)cc1 (stereo unspecified)	?	35µM*	-112%	?	?	?
C=CC[n+]1ccc(/C=C2\C=Cc3cc(C)ccc3N2CC)c2ccccc21	5.8µM*	?	-47%	2.8µM*	9.5µM*	4.1µM*
CC(=O)c1ccc(N2CCN(C(=O)CCC(=O)Nc3ccc4nc(N5CCCCC5)cc(C)c4c3)CC2)cc1	/	?	-8%	-3%	i	/
O=C(NCCCN1CCCC1)c1cc2c(Cl)nc3ccccc3c2s1	?	?	-24%	-16%	?	21µM*
SMILES	HT1080-NT tox	ATXN2 expr inh	HepG2 tox	TGFb SMAD3 inh	ATXN viability	HT1080 IDH1KD tx
O=C(Nc1ccc(C(=O)Nc2ccccc2Cl)cc1)c1cccnc1	8.2µM*	0%	1%	-1%	i	5.8µM*
COc1ccc(CNC(=O)c2cccc3c(-c4ccc(F)c(F)c4)coc23)cc1OC	?	0%	-22%	-25%	i	16µM*
O=c1[nH]c(=O)n([C@H]2C[C@@H](O)[C@@H](CO)O2)cc1I	/	0%	/	/	/	/
O=C(C=Cc1cccnc1)c1ccccc1	?	?	-37%	20µM*	/	18µM*
COc1ccccc1C=NNc1ccc([N+](=O)[O-])cn1	-1%	-2%	-3%	26%	i	6%
COc1ccc(C=O)cc1COc1ccc([N+](=O)[O-])c(C)c1	?	6%	-9%	0%	i	?
O=C(Nc1nnc(C2CCCCC2)s1)C1CCN(C(=O)c2ccco2)CC1	/	/	1%	3%	/	/
CC(=O)c1ccccc1OCC(O)CN1CCN(CCN2C(=O)c3cccc4cccc(c34)C2=O)CC1 (stereo unspecified)	?	?	0%	?	i	?
O=C(Nc1cnn(Cc2ccc(Cl)cc2Cl)c1)c1cc(-c2cccs2)on1	-1%	?	-32%	?	?	-28%
CC(=O)NC(c1cccs1)c1cc(F)c2cccnc2c1O (stereo unspecified)	/	?	-49%	?	4µM*	/
CC(CC12CC3CC(CC(C3)C1)C2)NCc1ccccc1O (stereo unspecified)	-16%	-53%	16µM*	18µM*	?	-13%
